Laboratory results reported in PubChem BioAssay (NCI).
The panel holds about 83,000 compounds, 20% with a hit somewhere; the sample as a whole holds those more often.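 How to read the values: 0–100, growth inhibition (40 = 60% inhibited); 0, no net growth; -100 to 0, cell death (-40 = 40% of starting cells died; -100 = all dead).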 The source made the active and inactive calls. The calls were made as follows: active = growth percent below 10; inactive = the rest.

Key:
Assay in all cases: NCI-60 one-dose screen, 48 h (100 = growth as untreated, 0 = no growth, -100 = all killed)
Conditions in all cases: 10 µM unless noted
SR leukemia = test system: SR leukemia
RPMI-8226 leukemia = test system: RPMI-8226 leukemia
OVCAR-8 ovarian = test system: OVCAR-8 ovarian
OVCAR-5 ovarian = test system: OVCAR-5 ovarian
OVCAR-4 ovarian = test system: OVCAR-4 ovarian
SK-OV-3 ovarian = test system: SK-OV-3 ovarian
IGROV1 ovarian = test system: IGROV1 ovarian
OVCAR-3 ovarian = test system: OVCAR-3 ovarian
HS 578T breast = test system: HS 578T breast
NCI/ADR-RES ovarian = test system: NCI/ADR-RES ovarian
T-47D breast = test system: T-47D breast
BT-549 breast = test system: BT-549 breast
MDA-MB-435 melanoma = test system: MDA-MB-435 melanoma
SW-620 colon = test system: SW-620 colon
MCF7 breast = test system: MCF7 breast
HCT-116 colon = test system: HCT-116 colon
HCC-2998 colon = test system: HCC-2998 colon
KM12 colon = test system: KM12 colon

Measured: growth

COc1cnc2c(c1)C(=O)c1c-2n(CCCBr)c(=O)c2cc([N+](=O)[O-])ccc12
active: SR leukemia 7.47% | RPMI-8226 leukemia -12.9% | OVCAR-8 ovarian 2.09% | OVCAR-5 ovarian 5.53% | OVCAR-4 ovarian 5.15% | SK-OV-3 ovarian 8.4% | IGROV1 ovarian 2.21% | OVCAR-3 ovarian -44.1% | T-47D breast 2.87% | MCF7 breast 1.77% | HCT-116 colon -24.8% | KM12 colon 1.44%
inactive: HS 578T breast 36.9% | NCI/ADR-RES ovarian 11.6% | BT-549 breast 25.5% | MDA-MB-435 melanoma 11.4% | SW-620 colon 12.1% | HCC-2998 colon 13.7%

COc1cccc(-c2nc3sccn3c2-c2ccnc(NCCCNS(=O)(=O)c3ccc(Cl)cc3)c2)c1
active: RPMI-8226 leukemia 9.05% | T-47D breast 2.4%
inactive: SR leukemia 50% | OVCAR-8 ovarian 31.1% | OVCAR-5 ovarian 90.6% | OVCAR-4 ovarian 43.1% | SK-OV-3 ovarian 75.3% | IGROV1 ovarian 42% | OVCAR-3 ovarian 51.3% | HS 578T breast 65.3% | NCI/ADR-RES ovarian 26.9% | BT-549 breast 34.4% | MDA-MB-435 melanoma 38.4% | SW-620 colon 58.3% | MCF7 breast 34.6% | HCT-116 colon 44% | HCC-2998 colon 66.5% | KM12 colon 43.5%

C/C(=C(/c1ccc(O)cc1)c1ccc(Cl)cc1)c1ccccc1
active: SR leukemia -27.9% | RPMI-8226 leukemia -45.9% | OVCAR-8 ovarian -53% | OVCAR-5 ovarian -85.3% | OVCAR-4 ovarian -97.4% | SK-OV-3 ovarian -85.6% | IGROV1 ovarian -73.1% | OVCAR-3 ovarian -92.5% | HS 578T breast -37.6% | NCI/ADR-RES ovarian -71% | T-47D breast -13.5% | BT-549 breast -78.9% | MDA-MB-435 melanoma -93.1% | SW-620 colon -71.4% | MCF7 breast -63.3% | HCT-116 colon -69.4% | HCC-2998 colon -74.9% | KM12 colon -86.2%

COc1ccc(S(=O)(=O)NCCCNc2cc(-c3c(-c4cccc(OC)c4)nc4sccn34)ccn2)cc1
inactive: SR leukemia 43.5% | RPMI-8226 leukemia 13.1% | OVCAR-8 ovarian 38.5% | OVCAR-5 ovarian 86.3% | OVCAR-4 ovarian 36.4% | SK-OV-3 ovarian 73.4% | IGROV1 ovarian 51.8% | OVCAR-3 ovarian 52.1% | HS 578T breast 62.9% | NCI/ADR-RES ovarian 32.5% | BT-549 breast 45.1% | MDA-MB-435 melanoma 44.4% | SW-620 colon 63.7% | MCF7 breast 34.5% | HCT-116 colon 47.3% | HCC-2998 colon 70.7% | KM12 colon 39.6%
active: T-47D breast 2.13%

CCOC(=O)c1c2c(n3ccc(NC(=O)CCN4CCOCC4)cc13)C(=O)c1ncccc1C2=O
inactive: RPMI-8226 leukemia 31.8% | OVCAR-8 ovarian 48% | OVCAR-5 ovarian 88.9% | OVCAR-4 ovarian 37% | SK-OV-3 ovarian 36.6% | IGROV1 ovarian 31.3% | HS 578T breast 52% | NCI/ADR-RES ovarian 40.5% | T-47D breast 32.6% | BT-549 breast 58.3% | MDA-MB-435 melanoma 19.4% | SW-620 colon 37.2% | HCT-116 colon 21.8% | HCC-2998 colon 42.5% | KM12 colon 46.2%
active: SR leukemia -2.96% | OVCAR-3 ovarian 4.63% | MCF7 breast -31.7%

c1ccc2sc(SCCCn3ccnc3)nc2c1
inactive: SR leukemia 87.9% | RPMI-8226 leukemia 79% | OVCAR-8 ovarian 88.2% | OVCAR-5 ovarian 118% | OVCAR-4 ovarian 93.2% | SK-OV-3 ovarian 90.2% | IGROV1 ovarian 103% | OVCAR-3 ovarian 86.4% | HS 578T breast 102% | NCI/ADR-RES ovarian 94.2% | T-47D breast 75.5% | BT-549 breast 96.8% | MDA-MB-435 melanoma 97.6% | SW-620 colon 97.4% | MCF7 breast 88.1% | HCT-116 colon 92.5% | HCC-2998 colon 94.1% | KM12 colon 97.8%

COc1cccc2c1C(=O)c1c(O)c3c(c(O)c1C2=O)C[C@@](O)(/C(C)=N/NC(=O)c1ccc(Cl)cc1)C[C@@H]3OC1CC(N)C(O)C(C)O1 (stereo partly specified)
inactive: OVCAR-5 ovarian 13.9% | NCI/ADR-RES ovarian 47.8%
active: SR leukemia -34.1% | RPMI-8226 leukemia -28.7% | OVCAR-8 ovarian -49.9% | OVCAR-4 ovarian -9.91% | SK-OV-3 ovarian 5.07% | IGROV1 ovarian -21.8% | OVCAR-3 ovarian -28.5% | HS 578T breast -28.4% | T-47D breast -11.6% | BT-549 breast -45.3% | MDA-MB-435 melanoma -87.3% | SW-620 colon -36.6% | MCF7 breast -13.8% | HCT-116 colon 7.54% | HCC-2998 colon -45% | KM12 colon -26.2%

O=C(/C=C\c1cccc([N+](=O)[O-])c1)c1ccccc1
active: RPMI-8226 leukemia 0.104% | IGROV1 ovarian -53% | OVCAR-3 ovarian -83% | T-47D breast -5.11% | SW-620 colon -30.1% | MCF7 breast -9.56% | HCT-116 colon -68.3% | KM12 colon -49.7%
inactive: SR leukemia 12.7% | OVCAR-8 ovarian 74.1% | OVCAR-5 ovarian 111% | OVCAR-4 ovarian 54.4% | SK-OV-3 ovarian 115% | HS 578T breast 86.5% | NCI/ADR-RES ovarian 83.6% | BT-549 breast 90.1% | MDA-MB-435 melanoma 65.7% | HCC-2998 colon 10.9%

Cc1ccc2cnc(N)c(C#Cc3cncc(C(=O)Nc4ccc(CN5CCN(C)CC5)c(C(F)(F)F)c4)c3)c2c1
active: SR leukemia -31.2% | RPMI-8226 leukemia -31.4% | OVCAR-8 ovarian -85.4% | OVCAR-5 ovarian -89% | OVCAR-4 ovarian -88% | SK-OV-3 ovarian -17.5% | IGROV1 ovarian -59.8% | OVCAR-3 ovarian -97.6% | HS 578T breast -39.2% | NCI/ADR-RES ovarian -67.2% | T-47D breast -65.2% | BT-549 breast -75.1% | MDA-MB-435 melanoma -96.6% | SW-620 colon -86.1% | MCF7 breast -85.8% | HCT-116 colon -36.1% | HCC-2998 colon -82.9% | KM12 colon -82.6%

CCC(=O)OCc1cccc(OC)c1
inactive: SR leukemia 116% | RPMI-8226 leukemia 84.8% | OVCAR-8 ovarian 98.2% | OVCAR-5 ovarian 118% | OVCAR-4 ovarian 94.6% | SK-OV-3 ovarian 103% | IGROV1 ovarian 81% | OVCAR-3 ovarian 107% | HS 578T breast 101% | NCI/ADR-RES ovarian 106% | T-47D breast 95.3% | BT-549 breast 103% | MDA-MB-435 melanoma 97.7% | SW-620 colon 108% | MCF7 breast 105% | HCT-116 colon 95.1% | HCC-2998 colon 101% | KM12 colon 108%

CNc1cc2nc3cc(NC)c(C)cc3cc2cc1C
inactive: OVCAR-5 ovarian 24.5% | OVCAR-4 ovarian 10.8% | SK-OV-3 ovarian 12.7% | IGROV1 ovarian 21.1% | HS 578T breast 13.1% | NCI/ADR-RES ovarian 40.7% | BT-549 breast 20.6% | MDA-MB-435 melanoma 41.7% | HCC-2998 colon 18.7%
active: SR leukemia -27.6% | RPMI-8226 leukemia 3.16% | OVCAR-8 ovarian 2.25% | OVCAR-3 ovarian 3.6% | T-47D breast 7.86% | SW-620 colon 8.75% | MCF7 breast 3.03% | HCT-116 colon 5.54% | KM12 colon -40.7%

O=C1Nc2ccccc2C12CC(c1ccccc1)=NN2 (stereo unspecified)
inactive: RPMI-8226 leukemia 47.3% | OVCAR-8 ovarian 70.5% | OVCAR-5 ovarian 83.8% | OVCAR-4 ovarian 77.2% | SK-OV-3 ovarian 59.4% | IGROV1 ovarian 43% | OVCAR-3 ovarian 39.6% | HS 578T breast 87.9% | NCI/ADR-RES ovarian 41.5% | T-47D breast 60% | BT-549 breast 64.4% | SW-620 colon 27.7% | MCF7 breast 19.1% | HCT-116 colon 29.4% | HCC-2998 colon 75.6% | KM12 colon 43.3%
active: SR leukemia -7.86% | MDA-MB-435 melanoma -24.9%

S=c1[nH]nc(CSc2ncnc3c2c(-c2ccccc2)cn3-c2ccc(Cl)cc2)o1
inactive: SR leukemia 105% | RPMI-8226 leukemia 98% | OVCAR-8 ovarian 97.5% | OVCAR-5 ovarian 104% | OVCAR-4 ovarian 95.4% | SK-OV-3 ovarian 78.2% | IGROV1 ovarian 92.3% | OVCAR-3 ovarian 101% | HS 578T breast 94.5% | NCI/ADR-RES ovarian 99.3% | T-47D breast 90.6% | BT-549 breast 107% | MDA-MB-435 melanoma 104% | SW-620 colon 95.2% | MCF7 breast 93.7% | HCT-116 colon 93.8% | HCC-2998 colon 104% | KM12 colon 98.7%

Oc1cc(O)c2c(=S)cc(-c3ccc(Cl)cc3)oc2c1
active: RPMI-8226 leukemia -4.71% | OVCAR-4 ovarian 6.46% | T-47D breast 0.614% | MCF7 breast 6.22%
inactive: SR leukemia 36.1% | OVCAR-8 ovarian 35% | OVCAR-5 ovarian 60.3% | SK-OV-3 ovarian 61.8% | IGROV1 ovarian 26.1% | OVCAR-3 ovarian 17.6% | HS 578T breast 40.5% | NCI/ADR-RES ovarian 25.5% | BT-549 breast 38.4% | MDA-MB-435 melanoma 25.9% | SW-620 colon 41.5% | HCT-116 colon 17.6% | HCC-2998 colon 57.7% | KM12 colon 38.7%

COc1ccc(CCN2CC=Cn3c2nc2ccccc2c3=O)cc1
active: OVCAR-3 ovarian -1.6% | MDA-MB-435 melanoma -4.94% | HCC-2998 colon 5.15% | KM12 colon 4.27%
inactive: SR leukemia 22.1% | RPMI-8226 leukemia 21.4% | OVCAR-8 ovarian 22.2% | OVCAR-5 ovarian 45% | OVCAR-4 ovarian 41.6% | SK-OV-3 ovarian 59.8% | IGROV1 ovarian 32.2% | HS 578T breast 37.9% | NCI/ADR-RES ovarian 15% | T-47D breast 75% | BT-549 breast 17.2% | SW-620 colon 25.9% | MCF7 breast 18.9% | HCT-116 colon 10.2%

Cc1cc(Nc2nc(N3CCN(C)CC3)nc3ccccc23)n[nH]1
inactive: SR leukemia 20.7% | RPMI-8226 leukemia 87.2% | OVCAR-8 ovarian 99.6% | OVCAR-5 ovarian 86.7% | OVCAR-4 ovarian 54.5% | SK-OV-3 ovarian 25.5% | IGROV1 ovarian 35.6% | OVCAR-3 ovarian 75.8% | HS 578T breast 50.8% | NCI/ADR-RES ovarian 122% | T-47D breast 71.2% | BT-549 breast 76.2% | MDA-MB-435 melanoma 52.2% | SW-620 colon 69.2% | MCF7 breast 46.2% | HCT-116 colon 50.3% | HCC-2998 colon 87.6% | KM12 colon 19%

COc1ccc(C(=O)c2sc3nc4c(cc3c2N)CCCC4)cc1OC
active: SR leukemia -7.02% | MDA-MB-435 melanoma -9.21%
inactive: RPMI-8226 leukemia 10.4% | OVCAR-8 ovarian 43.1% | OVCAR-5 ovarian 86.9% | OVCAR-4 ovarian 60.7% | SK-OV-3 ovarian 71.6% | IGROV1 ovarian 35.9% | OVCAR-3 ovarian 20.6% | HS 578T breast 74% | NCI/ADR-RES ovarian 19.7% | T-47D breast 15.5% | BT-549 breast 24.1% | SW-620 colon 34.6% | MCF7 breast 27.1% | HCT-116 colon 19.4% | HCC-2998 colon 109% | KM12 colon 26.9%
